Records with an inconclusive call do not appear. Activity calls are given as the source filed them. The calls were made as follows, unless noted: active = hit-call score of the fitted dose curve at least 0.9, where 1 is the maximum; inactive = score below 0.9.

For test [1], the target named is zebrafish Thyroid Hormone Receptor beta (TRb), thrb (gene 30607) (UniProt Q9PVE4). Put plainly: ATG_zfTRb_XSP2: Attagene TRANS-FACTORIAL Multi-Species (XSP1) HepG2 Assay for zebrafish Thyroid Hormone Receptor beta (TRb) (AID 2283836; active = hit-call score of the fitted dose curve at least 0.9, where 1 is the maximum). In short, it runs like this:
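Reporter transcripts measured by RT-PCR, 6-FAM labelling, HpaI digestion and capillary electrophoresis after 24 h chemical exposure. Human HepG2 cells carry an exogenous zebrafish TRb-GAL4 chimera; medium included 3 nM 6-alpha-fluorotestosterone plus 1.5 nM norgestrel.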

The target of test [2] is frog Thyroid hormone Receptor alpha (TRa), thra-a (gene 397942) (UniProt P15204). The test can be described thus: ATG_frTRa_XSP2: Attagene TRANS-FACTORIAL Multi-Species (XSP2) HepG2 Assay for frog Thyroid hormone Receptor alpha (TRa) (AID 2283839; active = hit-call score of the fitted dose curve at least 0.9, where 1 is the maximum). The method in brief: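 Frog thyroid receptor alpha was tested as an exogenous NR-Gal4 fusion in transiently transfected HepG2 cells. After 24 h chemical treatment, reporter mRNA induction was quantified by RT-PCR and capillary electrophoresis, with gain-of-signal analysed relative to DMSO.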
Chain of frog Thyroid hormone Receptor alpha (TRa), thra-a (gene 397942) (P15204 whole entry, looked up, the tested form may be a part): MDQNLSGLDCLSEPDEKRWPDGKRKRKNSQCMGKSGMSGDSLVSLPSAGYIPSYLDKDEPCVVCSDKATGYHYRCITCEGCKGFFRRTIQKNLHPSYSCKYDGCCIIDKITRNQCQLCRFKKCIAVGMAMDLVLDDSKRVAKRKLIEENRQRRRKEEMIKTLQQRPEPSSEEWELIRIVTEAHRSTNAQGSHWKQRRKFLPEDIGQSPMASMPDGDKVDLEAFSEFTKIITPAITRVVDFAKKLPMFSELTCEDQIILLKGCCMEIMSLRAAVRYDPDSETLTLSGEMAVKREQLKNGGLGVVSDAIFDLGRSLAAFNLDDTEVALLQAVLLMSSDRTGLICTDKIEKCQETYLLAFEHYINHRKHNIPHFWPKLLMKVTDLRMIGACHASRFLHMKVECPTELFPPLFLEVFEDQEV

In test [3] the target is human Thyroid hormone Receptor beta (TRb), THRB (gene 7068) (UniProt P10828). The test can be described thus: ATG_hTRb_XSP2: Attagene TRANS-FACTORIAL Multi-Species (XSP2) HepG2 Assay for human Thyroid hormone Receptor beta (TRb) (AID 2283840; active = hit-call score of the fitted dose curve at least 0.9, where 1 is the maximum;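 also: actives raise reporter mRNA so potency reflects agonist-like gain of signal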). In short, it runs like this:
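In this cell-based multiplex, HepG2 liver cells carrying transfected GAL4-UAS reporter constructs are exposed to chemical for 24 hours, then reporter transcripts are measured by RT-PCR with capillary electrophoresis, scored as gain of signal against DMSO.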

The test system of test [4] is Sodium/Iodide Symporter (NIS), SLC5A5 (gene 6528). The test can be described thus: CPHEA_Stoker_NIS_Inhibition_RAIU: CPHEA's Radioactive Iodide Uptake (RAIU) Assay for Sodium/Iodide Symporter (NIS) Inhibition, Stoker and Laws Labs (AID 2283841; active = hit-call score of the fitted dose curve at least 0.9, where 1 is the maximum). The method in brief:
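HEK293T cells stably expressing human NIS (hNIS-HEK293T-EPA) were exposed to test chemicals at 0.001–100uM (0.5% final DMSO) with 125I at a final 329pM in HBSS/10mM HEPES pH 7.4. After 2 hours at room temperature and ice-cold washes, intracellular 125I was counted as CPM and normalized to DMSO wells.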

A short description of test [5]: CPHEA_Stoker_NIS_Cytotoxicity: Cytotoxicity Assessment for CPHEA's Radioactive Iodide Uptake (RAIU) Assay for Sodium/Iodide Symporter (NIS) Inhibition, Stoker and Laws Labs (AID 2283897; active = hit-call score of the fitted dose curve at least 0.9, where 1 is the maximum). The method in brief:
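hNIS-HEK293T-EPA human kidney cells were exposed for 2 hours at room temperature to test chemicals (0.001–100uM, 0.5% final DMSO) in HEPES-buffered HBSS, pH 7.4. Viability was read as ATP content by luciferase bioluminescence, loss of signal versus DMSO.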

Test [6] is described as follows: CEETOX_H295R_11DCORT_noMTC: CeeTox H295R High-throughput Steroidogenesis Assay for 11-Deoxycortisol (11DCORT), maximum tolerated concentration (MTC) filtered results only (AID 2283911). Particulars: actives raise or lower the signal. The method in brief:
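Readout is 11-deoxycortisol in culture medium by reverse-phase HPLC with MS/MS, after 48 h chemical treatment of forskolin-primed H295R cells. Values are relative to DMSO and unfiltered for cytotoxicity.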

Test [7] in a line: CEETOX_H295R_OHPREG_noMTC: CeeTox H295R High-throughput Steroidogenesis Assay for OH-Pregnenolone (OHPREG), maximum tolerated concentration (MTC) filtered results only (AID 2283912). The settings on record: actives raise or lower the signal. The method in brief: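 Readout is HPLC-MS/MS quantification of 17alpha-hydroxypregnenolone released by forskolin-stimulated H295R cells over 48 h of chemical exposure, DMSO as baseline.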

Test [8] is described as follows: CEETOX_H295R_OHPROG_noMTC: CeeTox H295R High-throughput Steroidogenesis Assay for OH-Progesterone (OHPROG), maximum tolerated concentration (MTC) filtered results only (AID 2283914). Particulars: actives raise or lower the signal. The method in brief: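 Analysis uses all tested concentrations, without maximum-tolerated-concentration screening by MTT. H295R cells, forskolin-primed (10 uM, 48 h), receive chemical for 48 h; hormone in medium measured by HPLC-MS/MS, with bidirectional curve fitting against DMSO.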

Test [9] can be described thus: CEETOX_H295R_CORTISOL_noMTC: CeeTox H295R High-throughput Steroidogenesis Assay for Cortisol, maximum tolerated concentration (MTC) filtered results only (AID 2283916). Particulars: actives raise or lower the signal. The method in brief: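 H295R adrenal cells were pre-stimulated 48 h with 10 uM forskolin, then exposed 48 h to test chemical in 0.1% DMSO. Medium cortisol was measured by MTBE extraction and HPLC-MS/MS; bidirectional fit versus DMSO, concentrations not MTC-filtered.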

A short description of test [10]: CEETOX_H295R_CORTIC_noMTC: CeeTox H295R High-throughput Steroidogenesis Assay for Corticosterone (CORTIC), maximum tolerated concentration (MTC) filtered results only (AID 2283917). Particulars: actives raise or lower the signal. In short, it runs like this: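 Forskolin-stimulated (10 uM, 48 h) H295R cells are dosed 48 h with chemical in DMSO (0.1% final); corticosterone change is quantified by HPLC-MS/MS and fitted bidirectionally against DMSO, unfiltered for MTT-derived MTC.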

Test [11] can be described thus: CEETOX_H295R_DOC_noMTC: CeeTox H295R High-throughput Steroidogenesis Assay for DOC, maximum tolerated concentration (MTC) filtered results only (AID 2283918). The settings on record: actives raise or lower the signal. In short, it runs like this: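 H295R cells prestimulated 48 h with 10 uM forskolin, then exposed 48 h to test chemical (0.1% DMSO final). Medium 11-deoxycorticosterone extracted with MTBE, quantified by HPLC-MS/MS; bidirectional fit versus DMSO, concentrations not MTC-filtered.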

Test [12] can be described thus: CEETOX_H295R_PROG_noMTC: CeeTox H295R High-throughput Steroidogenesis Assay for Progesterone (PROG), maximum tolerated concentration (MTC) filtered results only (AID 2283920). Particulars: actives raise or lower the signal. The method in brief:
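Progesterone synthesis in the human adrenal line H295R is measured by HPLC-MS/MS after 48 h chemical exposure following 48 h forskolin (10 uM) stimulation. Activity in either direction is fitted relative to DMSO.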

In test [13] the target is PGR (gene 5241) (UniProt P06401). Put plainly: TOX21_PR_BLA_Followup_Antagonist_ratio: Tox21 HEK293 Progesterone Receptor (PR) Antagonism Beta-lactamase Follow-Up Assay, Ratio (AID 2283934; active = hit-call score of the fitted dose curve at least 0.9, where 1 is the maximum). The method in brief: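 Readout is the blue/green (ch2/ch1) substrate cleavage ratio after 2 hours at room temperature, following 16 hr co-treatment of PR-bla HEK293T cells with compound and 1nM promegestone. Multiplexed CellTiter-Glo viability flags cytotoxicity; DMSO baseline.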
Chain of PGR (gene 5241) (P06401 whole entry, looked up): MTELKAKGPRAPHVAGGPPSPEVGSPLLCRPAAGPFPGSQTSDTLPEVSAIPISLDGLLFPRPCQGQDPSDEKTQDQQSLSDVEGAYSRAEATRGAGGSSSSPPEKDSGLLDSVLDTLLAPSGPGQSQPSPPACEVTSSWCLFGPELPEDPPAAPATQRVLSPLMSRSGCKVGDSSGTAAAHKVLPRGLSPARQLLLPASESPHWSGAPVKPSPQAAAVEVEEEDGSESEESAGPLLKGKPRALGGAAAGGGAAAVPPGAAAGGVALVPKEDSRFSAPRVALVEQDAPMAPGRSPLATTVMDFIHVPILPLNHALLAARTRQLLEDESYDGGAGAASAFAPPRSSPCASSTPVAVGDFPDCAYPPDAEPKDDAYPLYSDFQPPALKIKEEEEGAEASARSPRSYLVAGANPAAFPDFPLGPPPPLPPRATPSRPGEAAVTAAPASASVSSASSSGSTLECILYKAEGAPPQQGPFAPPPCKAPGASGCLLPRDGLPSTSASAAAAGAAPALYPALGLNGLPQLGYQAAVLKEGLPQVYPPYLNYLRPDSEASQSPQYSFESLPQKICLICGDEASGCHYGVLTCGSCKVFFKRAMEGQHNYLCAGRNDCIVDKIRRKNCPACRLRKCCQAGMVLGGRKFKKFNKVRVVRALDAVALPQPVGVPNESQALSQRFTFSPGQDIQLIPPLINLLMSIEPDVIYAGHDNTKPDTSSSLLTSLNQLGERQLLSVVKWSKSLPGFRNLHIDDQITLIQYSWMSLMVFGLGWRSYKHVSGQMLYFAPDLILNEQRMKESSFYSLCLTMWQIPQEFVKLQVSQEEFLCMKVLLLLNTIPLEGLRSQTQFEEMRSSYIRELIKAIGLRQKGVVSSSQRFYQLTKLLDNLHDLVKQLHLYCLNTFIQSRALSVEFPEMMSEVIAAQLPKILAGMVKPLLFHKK

A short description of test [14]: TOX21_PR_BLA_Followup_Agonist_viability: Viability Assessment in the Tox21 HEK293 Progesterone Receptor (PR) Agonism Beta-lactamase Follow-Up Assay (AID 2283935; active = hit-call score of the fitted dose curve at least 0.9, where 1 is the maximum;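 also: signal loss means lower viability so actives are cytotoxic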). In short, it runs like this:
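Run multiplexed with the beta-lactamase FRET read, this endpoint measures ATP by CellTiter-Glo luminescence (30 min, room temperature). PR-UAS-bla HEK293T cells received compound 6 hr after plating and were then incubated 16 hr at 37C in 2% stripped serum.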

Test [15] in a line: TOX21_PR_BLA_Followup_Antagonist_viability: Viability Assessment in the Tox21 HEK293 Progesterone Receptor (PR) Antagonism Beta-lactamase Follow-Up Assay (AID 2283936; active = hit-call score of the fitted dose curve at least 0.9, where 1 is the maximum;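 also: cells exposed to compound with R5020 agonist for 16 h; hits lower the luminescence signal meaning cytotoxicity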). The method in brief: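 PR-UAS-bla HEK293T cells in medium with 2% charcoal-stripped FBS were treated with compounds plus R5020 for 16 hr at 37C. After the beta-lactamase read, CellTiter-Glo was added to the same wells and luminescence read after 30 min at room temperature.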

Test [16] can be described thus: CEETOX_H295R_ANDR_noMTC: CeeTox H295R High-throughput Steroidogenesis Assay for Androstenedione (ANDR), maximum tolerated concentration (MTC) filtered results only (AID 2283915). The settings on record: actives raise or lower the signal. The method in brief: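 Androstenedione secreted into medium was measured by LC-MS/MS after MTBE extraction. Human adrenal H295R cells received 10 uM forskolin for 48 h before 48 h chemical exposure (0.1% DMSO). Gain or loss fitted against DMSO, including concentrations above the MTT-derived MTC.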

Test [17] in a line: CEETOX_H295R_TESTO_noMTC: CeeTox H295R High-throughput Steroidogenesis Assay for Testosterone (TESTO), maximum tolerated concentration (MTC) filtered results only (AID 2283924). Particulars: actives raise or lower the signal. The method in brief: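 Medium testosterone, measured by HPLC-MS/MS after liquid-liquid extraction, was fitted in both directions relative to DMSO without MTC filtering. Adrenal H295R cells received 48 h chemical exposure (0.1% DMSO final) after 48 h forskolin (10 uM) prestimulation; viability by MTT.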

Chain of human Thyroid hormone Receptor beta (TRb), THRB (gene 7068) (P10828 whole entry, looked up, the tested form may be a part): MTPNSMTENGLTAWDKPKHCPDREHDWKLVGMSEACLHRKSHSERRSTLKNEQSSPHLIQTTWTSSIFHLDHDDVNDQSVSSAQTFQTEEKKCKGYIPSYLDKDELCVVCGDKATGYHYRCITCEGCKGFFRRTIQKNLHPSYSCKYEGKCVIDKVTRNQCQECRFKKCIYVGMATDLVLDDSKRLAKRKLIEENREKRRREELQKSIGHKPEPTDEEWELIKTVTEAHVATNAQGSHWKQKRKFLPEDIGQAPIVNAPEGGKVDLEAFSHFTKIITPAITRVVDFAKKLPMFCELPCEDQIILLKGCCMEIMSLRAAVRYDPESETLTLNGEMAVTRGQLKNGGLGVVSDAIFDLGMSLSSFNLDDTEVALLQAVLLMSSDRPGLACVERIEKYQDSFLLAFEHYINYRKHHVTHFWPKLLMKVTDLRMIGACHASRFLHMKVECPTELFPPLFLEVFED
Chain of zebrafish Thyroid Hormone Receptor beta (TRb), thrb (gene 30607) (Q9PVE4 whole entry, looked up, the tested form may be a part): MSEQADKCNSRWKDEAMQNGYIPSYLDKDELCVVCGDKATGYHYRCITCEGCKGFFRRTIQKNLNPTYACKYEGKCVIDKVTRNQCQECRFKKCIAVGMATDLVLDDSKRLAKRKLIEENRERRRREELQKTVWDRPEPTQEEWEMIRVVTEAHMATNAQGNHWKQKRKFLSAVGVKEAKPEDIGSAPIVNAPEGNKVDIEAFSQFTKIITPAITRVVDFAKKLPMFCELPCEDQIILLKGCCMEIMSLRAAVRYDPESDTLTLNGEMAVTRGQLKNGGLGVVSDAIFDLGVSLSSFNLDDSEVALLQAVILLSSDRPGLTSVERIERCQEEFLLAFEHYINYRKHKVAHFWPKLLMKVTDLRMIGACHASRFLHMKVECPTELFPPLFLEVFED

On to `[Cl][Sn]([c]1ccccc1)([c]1ccccc1)[c]1ccccc1`, for which the call in test [1] and in test [2] was inactive. In addition, the AC50 in test [3] was 0.558 µM (active).

Regarding `CC(C)N(C(=O)CCl)c1ccccc1`, the result in [4] and in test [5] was inactive.

For `CC(=Cc1ccccc1)[N+](=O)[O-]`, the outcome in [4] and in test [5] was inactive.

Consider `CC1(C)[C@H](C(=O)O[C@H](C#N)c2cccc(Oc3ccccc3)c2)[C@@H]1/C=C(\Cl)C(F)(F)F`, for which, in [4], the result was inactive.

On to `C=CC(Cl)CCl` (stereo unspecified), for which the outcome in [4] and in [5] was inactive.

In the case of `CC(C)(C)c1ccccc1O`, the result in test [5] was inactive.

With `OC[P+](CO)(CO)CO`, the AC50 was 6.54 µM (active) in test [6]; 6.42 µM (active) in [7]; 3.48 µM (active) in [8]; 4.63 µM (active) in test [9]; 3.54 µM (active) in test [10]; 12.3 µM (active) in test [11]. In addition, the AC50 in test [12] was 2.5 µM (active).

On to `Nc1ccc(-c2ccccc2)cc1`, for which the AC50 in test [13] was 22.3 µM (active). The result in test [14] and in test [15] was inactive.

For `c1cc[c]([Sb]([c]2ccccc2)[c]2ccccc2)cc1`, the call in test [6], in test [11] and in test [17] was inactive. Moreover, the AC50 in [7] is 50 µM (active); in test [8], 1.53 µM (active); in test [16] it was 27.8 µM (active); in test [9], 11.3 µM (active); in test [10], 8.85 µM (active); in test [12] it was 10.8 µM (active).

With `CCC[CH2][Sn]([CH2]CCC)([CH2]CCC)[CH2]CCC`, the outcome in [4] and in [5] was inactive.

Turning to `Cc1cc(Cl)ccc1N`, the result in test [6], in [7], in test [9], in test [10] and in test [11] was inactive. The concentration at half-maximal activity (AC50) in test [8] was 25.5 µM (active); in test [12] it was 24.1 µM (active).

Take `CCCCCCCCCCCCOS(=O)(=O)O`: the outcome in test [4] and in test [5] was inactive.

One may read the AC50 as the concentration giving half of the maximal activity seen.

For the origin of these results see PubChem BioAssay (EPA / NIEHS).
